{"source": "PubChem BioAssay AID2521", "about": "(Sanford-Burnham Center for Chemical Genomics, 2010)", "note": "The campaign covered roughly 330,000 compounds. About 1,100 (0.33%) were called active. For the sample, actives were picked, then their nearest neighbours and some compounds at random. Values without a mark were called inactive.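 The calls were made as follows: active = inhibition above about 40% at 20 µM (limit read from the data); inactive = the rest.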", "data": [{"biological_target": "Apelin receptor (Homo sapiens) (UniProt P35414)", "sequence (P35414 whole entry, looked up)": "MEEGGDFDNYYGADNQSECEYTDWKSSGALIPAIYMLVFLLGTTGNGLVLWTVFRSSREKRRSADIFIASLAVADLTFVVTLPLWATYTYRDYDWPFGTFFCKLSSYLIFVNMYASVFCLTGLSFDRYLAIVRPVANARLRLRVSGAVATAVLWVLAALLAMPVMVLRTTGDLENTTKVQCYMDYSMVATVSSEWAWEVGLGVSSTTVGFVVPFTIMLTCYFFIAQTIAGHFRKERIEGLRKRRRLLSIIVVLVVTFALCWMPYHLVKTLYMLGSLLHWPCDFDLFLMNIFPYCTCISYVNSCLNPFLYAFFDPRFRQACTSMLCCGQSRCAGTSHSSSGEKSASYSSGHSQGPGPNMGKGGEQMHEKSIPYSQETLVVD", "assay": "blockade of apelin-induced APJ beta-arrestin recruitment – CHO-K1 cells, beta-arrestin complementation, luminescence, primary screen (AID 2521);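 also: cells challenged with 10 nM apelin-13 agonist together with compound; plate controls were apelin-13 plus DMSO wells for no effect and DMSO wells lacking apelin-13 for full effect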", "conditions": "at 20 µM, stronger effect = higher value", "values": [{"smiles": "O=[N+]([O-])c1cc(Cl)cc(/C=N/NC(=S)Nc2cc(S(=O)(=O)N3CCOCC3)ccc2Cl)c1O", "inhibition": "42.1% (active)"}, {"smiles": "CCC(C)NC(=O)N[C@@H](CCSC)C(=O)O", "note": "(some centres not stated)", "inhibition": "3.5%"}, {"smiles": "Cc1cc(C)n(-c2nc(O)cc(=O)[nH]2)n1", "inhibition": "9%"}, {"smiles": "Cc1cccc(N2CCN(S(=O)(=O)c3ccc4[nH]c(=O)c(=O)[nH]c4c3)CC2C)c1", "note": "(configuration not stated)", "inhibition": "0.293%"}, {"smiles": "O=C(Nc1cc(=O)[nH]c2ncnn12)c1ccccc1Cl", "inhibition": "2.3%"}, {"smiles": "CSCCC(NC(=O)COc1ccccc1)C(=O)OCCOc1ccc(Br)cc1", "note": "(configuration not stated)", "inhibition": "0.665%"}, {"smiles": "CCNS(=O)(=O)c1ccc(NC(=O)c2cncc(Br)c2)cc1", "inhibition": "3.77%"}, {"smiles": "COc1ccc(CCNC(=O)C2CCCN(S(=O)(=O)c3ccc(OC)cc3)C2)cc1", "note": "(configuration not stated)", "inhibition": "12.2%"}, {"smiles": "Cc1ccc(-n2c(C)cc(C(=O)CSc3nnc4ccccn34)c2C)cc1", "inhibition": "-19.2%"}, {"smiles": "CNC(=O)Nc1cc(C(C)(C)C)no1", "inhibition": "8.23%"}, {"smiles": "CSC1=N/C(=C\\C=C\\c2cccs2)C(=O)S1", "inhibition": "5.36%"}, {"smiles": "COc1ccc(O)c(/C=N/N=C/c2cccc([N+](=O)[O-])c2)c1", "inhibition": "15.6%"}, {"smiles": "Cc1nc2nc(CSc3nc4ccccc4s3)cc(=O)n2[nH]1", "inhibition": "-6.29%"}, {"smiles": "CN(C)S(=O)(=O)c1cccc(NC(=S)N/N=C/C(=O)c2ccccc2)c1", "inhibition": "41.5% (active)"}, {"smiles": "CCCc1nc2oc3c(OCC)ncnc3c2c2c1COC(C)(C)C2", "inhibition": "1.23%"}, {"smiles": "COc1ccc(-c2csc(NC(=O)COC(=O)Cc3ccc(Cl)cc3Cl)n2)cc1", "inhibition": "4.6%"}, {"smiles": "COc1ccc(NC(C)=O)cc1NC(=O)CN1CCN(C2c3ccccc3-c3ccccc32)CC1", "inhibition": "-6.9%"}, {"smiles": "O=C(N=C1SC2CS(=O)(=O)CC2N1c1ccccc1)c1ccccc1", "note": "(configuration not stated)", "inhibition": "-0.987%"}, {"smiles": "COc1ccc(CCNC(=S)NC(=O)/C=C/c2ccc(C)cc2)cc1OC", "inhibition": "-38%"}, {"smiles": "CCO[C@H]1OC(C(=O)O)=C[C@@H](C2CCCCC2)[C@@H]1CCCO", "inhibition": "-6.59%"}, {"smiles": "CSCCC(NC(=O)COc1ccccc1)C(=O)OCC(=O)c1cc2ccccc2o1", "note": "(configuration not stated)", "inhibition": "56.3% (active)"}, {"smiles": "CC(=O)Nc1ccc(NC(=O)c2sc3nc4c(c(-c5ccc(C)cc5)c3c2N)CCC4)cc1", "inhibition": "41.5% (active)"}, {"smiles": "COc1cccc(/C=C2/SC(=S)N(CC(=O)NC3C=CS(=O)(=O)C3)C2=O)c1", "note": "(configuration not stated)", "inhibition": "2.32%"}, {"smiles": "Nc1nc(SCC(=O)NNc2c(Cl)cc(Cl)cc2Cl)n[nH]1", "inhibition": "-14.8%"}, {"smiles": "O=C(Nc1ccc([N+](=O)[O-])cc1)C1(c2ccccc2)CCOCC1", "inhibition": "4.46%"}, {"smiles": "CC(C)C[C@@H](N)c1nnc(SCC(=O)c2ccc(Cl)cc2)o1", "inhibition": "6.62%"}, {"smiles": "CC(=O)C1=C(O)C(=O)N(c2ccc(S(N)(=O)=O)cc2)C1c1ccccc1F", "note": "(configuration not stated)", "inhibition": "59% (active)"}, {"smiles": "Cc1csc(NC(=S)Nc2cccc(Cl)c2)n1", "inhibition": "40.6% (active)"}, {"smiles": "Cc1ccc(C(=O)OC(C)CN2CCOCC2)cc1", "note": "(configuration not stated)", "inhibition": "-14.4%"}, {"smiles": "CC1=C(C(=O)Nc2cc(C)ccn2)C(c2cnn(C)c2)C2=C(CC(c3ccccc3)CC2=O)N1", "note": "(configuration not stated)", "inhibition": "-2.45%"}, {"smiles": "CC(C)(C)C(=O)OCc1nc(-c2ccc(O)c(O)c2)cs1", "inhibition": "-5.74%"}, {"smiles": "CN=C1C=C/C(=N/N=c2\\ccn(O)cc2C)C=C1C", "inhibition": "46% (active)"}, {"smiles": "COC(=O)c1ccccc1NC(=O)C1CCN(C(=O)N2CCOc3ccccc32)CC1", "inhibition": "4.33%"}, {"smiles": "O=S(=O)(NCCc1ccc(F)cc1)c1cccc2cccnc12", "inhibition": "9.75%"}, {"smiles": "CC(C)C(=O)N1CCC2(CC1)Oc1ccc(F)cc1C(=O)C21CC(c2ccccc2)=NO1", "note": "(configuration not stated)", "inhibition": "-0.0582%"}, {"smiles": "CC(=O)c1ccc(S(=O)(=O)N(C)CCCC(=O)N(C)Cc2ccccc2F)cc1", "inhibition": "-6.03%"}, {"smiles": "COCCCNc1nc2ccccc2nc1NS(=O)(=O)c1ccc(F)cc1", "inhibition": "8.77%"}, {"smiles": "COc1ccc(S(=O)(=O)N2CCOCC2)c(C)c1C", "inhibition": "3%"}, {"smiles": "O=C(NNC(=S)NC1CC2CCC1C2)c1ccc(Cl)cc1", "note": "(configuration not stated)", "inhibition": "-4.76%"}, {"smiles": "Cn1cc[n+](C)c1COc1ccc(C=O)cc1", "inhibition": "-7.79%"}, {"smiles": "CNC(=O)c1sc(NCc2ccccc2OC)nc1C", "inhibition": "-1.64%"}, {"smiles": "C/C(=N\\NC(=O)c1ccccc1F)c1ccccn1", "inhibition": "57.1% (active)"}, {"smiles": "COc1cc(/C=C(\\C#N)c2nc3c(s2)CC(C)CC3)ccc1O", "note": "(configuration not stated)", "inhibition": "40.9% (active)"}, {"smiles": "COc1cccc2sc(Nc3nc(C)c(C(C)=O)s3)nc12", "inhibition": "60.9% (active)"}, {"smiles": "COc1ccc(NC(=O)/C(Cl)=C(/Cl)S(=O)Cc2ccc(C)cc2)cn1", "note": "(configuration not stated)", "inhibition": "89.8% (active)"}, {"smiles": "COc1cccc(CNC(=O)C(=O)NCCC2CCCCN2S(=O)(=O)c2ccc(C)cc2)c1", "note": "(configuration not stated)", "inhibition": "-56.9%"}, {"smiles": "CN(CC(=O)NCc1cccnc1)S(=O)(=O)c1cc(Cl)ccc1Cl", "inhibition": "-3.77%"}, {"smiles": "O=C1Nc2ccc([N+](=O)[O-])cc2C1=Nc1cccc(CO)c1", "inhibition": "66% (active)"}, {"smiles": "Cc1ccc(C(=O)OC2=CC(=O)CC(C)(C)C2)cc1", "inhibition": "-13.7%"}, {"smiles": "Cn1cccc1C(=O)OCC(=O)c1ccc(Br)s1", "inhibition": "6.14%"}, {"smiles": "COc1ccc(C(=O)C[n+]2ccc(N)c(C)c2C)cc1", "inhibition": "4.36%"}, {"smiles": "COc1cc(/C=N\\NC(=O)CNC(=O)c2cccc([N+](=O)[O-])c2)ccc1O", "inhibition": "53.6% (active)"}, {"smiles": "Cc1nc2cc(NCc3cccs3)ccc2n1C", "inhibition": "1.26%"}, {"smiles": "Cc1ccc(S(=O)(=O)N2CCN(CC(=O)N/N=C/c3cc([N+](=O)[O-])ccc3Cl)CC2)cc1", "inhibition": "-9.95%"}, {"smiles": "CN(C)S(=O)(=O)c1cccc(NC(=S)NCc2ccc3c(c2)OCO3)c1", "inhibition": "3.11%"}, {"smiles": "COc1ccc(/C=N/N=C2/C(=O)Nc3ccccc32)cc1O", "inhibition": "-11.9%"}, {"smiles": "COc1ccccc1OC(C)C(=O)Nc1ccc(S(=O)(=O)Nc2nccs2)cc1", "note": "(configuration not stated)", "inhibition": "5.98%"}, {"smiles": "Cc1ccc(NC(=O)c2sc3nc(N)c(C#N)cc3c2N)cc1", "inhibition": "5.56%"}, {"smiles": "CCCOc1ccc(N2CC(C(=O)Nc3ccccn3)CC2=O)cc1", "note": "(configuration not stated)", "inhibition": "-12.1%"}, {"smiles": "Cn1c(N)cc(-c2ccc(F)cc2)c(C#N)c1=O", "inhibition": "16%"}, {"smiles": "O=C(Nc1c2c(nn1-c1cccc(Cl)c1)CS(=O)(=O)C2)c1cccs1", "inhibition": "-12.4%"}, {"smiles": "C=C(C)C(=O)O[C@H]1C/C(C)=C\\C(=O)/C=C(\\C)[C@H](O)[C@@H]2OC(=O)C(=C)[C@@H]21", "inhibition": "13.2%"}, {"smiles": "Cc1cc(CNCc2c(C(=O)N(C)Cc3ccccc3)nc3ccccn23)nn1C", "inhibition": "12.9%"}, {"smiles": "CCOC(=O)c1cnc2nc(SCc3ccccc3Cl)[nH]n2c1=O", "inhibition": "-11.5%"}, {"smiles": "Cc1cccc(NC(=O)Cc2ccc(Br)cc2)n1", "inhibition": "-4.98%"}, {"smiles": "CCOc1cccc2c1OC1(CCCCC1)N1N=C(c3cccnc3)CC21", "note": "(configuration not stated)", "inhibition": "-4.03%"}, {"smiles": "CS(=O)(=O)N1CCc2cc(C(=O)Nc3ccccc3)ccc21", "inhibition": "6.74%"}, {"smiles": "O=[N+]([O-])c1ccccc1S(=O)(=O)Nc1cccc2cccnc12", "inhibition": "53.5% (active)"}, {"smiles": "O=C(CN(C(=O)CNC(=O)c1cccs1)c1cccc(F)c1)NC1CCCCC1", "inhibition": "15.9%"}, {"smiles": "CSc1cc(C)n(-c2ccccc2C)c(=S)c1C(C)=O", "inhibition": "7.52%"}, {"smiles": "COCCn1c(SCC(=O)Nc2ccccc2F)nc2c(c1=O)SCC2", "inhibition": "10.3%"}, {"smiles": "CCOC(=O)C(CCOc1cccc(CC)c1)C(=O)OCC", "inhibition": "0.162%"}, {"smiles": "c1ccc2cc(CCCc3cc4ccccc4cn3)ncc2c1", "inhibition": "9.5%"}, {"smiles": "CCc1ccc(CNC(=O)C2CCCN(c3nc4ccccc4o3)C2)cc1", "note": "(configuration not stated)", "inhibition": "-5.94%"}, {"smiles": "CC1CCCCN1C(=O)CCS(=O)(=O)Cc1ccccc1", "note": "(configuration not stated)", "inhibition": "11.3%"}, {"smiles": "COc1ccc(C(=O)NCC(=O)N/N=C/c2cccnc2)cc1", "inhibition": "4.23%"}, {"smiles": "Cc1ccc(S(=O)(=O)N(Cc2ccc(Cl)cc2)c2ccccc2C(=O)NCc2cccnc2)cc1", "inhibition": "-7.26%"}, {"smiles": "O=C1Nc2ccc(Br)cc2/C1=N/N=C/C1=C(N2CCOCC2)C(=C\\c2ccccc2)/CC1", "inhibition": "46.4% (active)"}, {"smiles": "CC(=O)Nc1ccc(NC(=O)CSC2=NS(=O)(=O)c3ccccc3N2)cc1", "inhibition": "17.4%"}, {"smiles": "O=[N+]([O-])c1cc(S(=O)(=O)CCCN2CCOCC2)ccc1F", "inhibition": "-24.6%"}, {"smiles": "Cc1ccc(N=Cc2c(O)n(-c3nccs3)c(=O)c3ccccc23)c(C)c1", "inhibition": "-0.923%"}, {"smiles": "O=C(CSc1nnnn1C1CCCC1)N1CCCCC1", "inhibition": "-7.07%"}, {"smiles": "COc1cc2c(cc1OC)C(C)N(S(=O)(=O)c1cnc(Cl)c(Cl)c1)CC2", "note": "(configuration not stated)", "inhibition": "-23.5%"}, {"smiles": "O=C(Cc1c(Cl)cccc1Cl)NC1CC1", "inhibition": "14.9%"}, {"smiles": "CCCn1nc2cc(C(=O)NCc3ccccc3)ccc2c1OCC", "inhibition": "-8.45%"}, {"smiles": "NC(=O)NC(=O)C(OC(=O)CCNS(=O)(=O)c1ccccc1)c1ccccc1", "note": "(configuration not stated)", "inhibition": "12.8%"}, {"smiles": "CC(C)C(=O)N1CC(=O)Nc2ccc(F)cc2C1c1ccc(F)cc1", "note": "(configuration not stated)", "inhibition": "5.88%"}, {"smiles": "CC(C)(C)OC(=O)C[C@@H]1C/C=C\\C[C@@H](CC(=O)NCCO)C(=O)N[C@H](Cc2c[nH]c3ccccc23)COC1=O", "inhibition": "0.599%"}, {"smiles": "CC(=O)N1c2ccc(S(=O)(=O)N3CCC(C(=O)NCc4ccc(F)cc4)CC3)cc2CC1C", "note": "(configuration not stated)", "inhibition": "7.14%"}, {"smiles": "O=S(=O)(c1ccc(NC(=S)NN=C(C2CC2)C2CC2)cc1)N1CCOCC1", "inhibition": "-24.4%"}, {"smiles": "Cc1c(C(=O)N2CCCc3ccccc32)oc2ccccc12", "inhibition": "6.71%"}, {"smiles": "CN(C)CCOc1cccc(Br)c1", "inhibition": "7.12%"}]}]}
